Measured values from PubChem BioAssay AID504406 (Broad Institute, 2011).
About 190 (0.059%) of roughly 320,000 compounds were called active. The sample holds actives, similar compounds and a random draw of the others, so the mix is not that of the screen. A number with no mark means an inactive call. No stated cut-off is given here; in the data, active means inhibition above about 10% (passing the limit was not always enough); inconclusive means no clear call, values can overlap the other calls.

These compounds were tested against UDP-galactopyranose mutase (Mycobacterium tuberculosis (strain ATCC 25618 / H37Rv)) (UniProt P9WIQ1) (assay: M. tuberculosis UGM enzyme inhibitors, primary screen, biochemical, fluorescence polarization, single point (AID 504406)). Conditions: purified UGM, fluorescence polarization probe displacement; at 10 µM; hits give high values.
Sequence of UDP-galactopyranose mutase (Mycobacterium tuberculosis (strain ATCC 25618 / H37Rv)) (P9WIQ1 whole entry, looked up): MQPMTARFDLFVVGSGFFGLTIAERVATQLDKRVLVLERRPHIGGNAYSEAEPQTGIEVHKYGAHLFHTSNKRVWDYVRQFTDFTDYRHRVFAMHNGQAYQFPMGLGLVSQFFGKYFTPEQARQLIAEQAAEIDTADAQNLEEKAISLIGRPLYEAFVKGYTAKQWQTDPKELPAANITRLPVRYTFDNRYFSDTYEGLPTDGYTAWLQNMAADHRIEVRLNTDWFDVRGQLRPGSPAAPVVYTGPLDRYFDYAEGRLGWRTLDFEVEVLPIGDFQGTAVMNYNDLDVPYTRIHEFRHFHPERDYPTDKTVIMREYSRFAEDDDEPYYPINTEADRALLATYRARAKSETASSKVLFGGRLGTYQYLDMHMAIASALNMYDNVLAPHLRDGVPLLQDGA
In the case of `CNC[C@@H]1Oc2c(NS(C)(=O)=O)cccc2C(=O)N([C@@H](C)CO)C[C@H]1C`, the inhibition is reported as -0.151%. `COc1ccc(/C=C/C(=O)OCC(=O)NC2CCCCCC2)cc1OC` was tested, and the inhibition was 29.9% (active). `Cc1ccc(N)cc1-n1c(C)ccc1C` was tested, and the inhibition was -4.8%. With `COc1c(C(=O)N2CCCC2)ccc2ccccc12` the inhibition was -0.901%. For `O=C(CC1CCCCC1)Nc1c2c(nn1-c1ccc(F)cc1)CS(=O)(=O)C2`, the inhibition was -1.58%. For `O=C(NCc1ccco1)C1CCCN1S(=O)(=O)c1ccccc1C(F)(F)F` (stereo unspecified), the inhibition was 5.45%. `COCCN(C(=O)C(C)C)c1nnc(-c2ccc(C(C)(C)C)cc2)s1` was tested, and the inhibition was 2.82%. `CCN1CC=C2C(C#N)=C(N)C(C#N)(C#N)[C@H](c3ccoc3)[C@H]2C1` was tested, and the inhibition was 13.1% (active). In the case of `COc1ccc(/C=C(/NC(=O)c2ccco2)C(=O)Nc2ccc(C(C)=O)cc2)cc1`, the inhibition is reported as 0.676%. Compound `NC1=NC(=O)C(Cc2cccc(Cl)c2)S1` (stereo unspecified) has an inhibition of -2.61%. In the case of `COC(=O)C1=C(C(=O)OC)[C@@H]2N(C)c3ccccc3[C@@]23C[C@@H](C(=O)OC)N(C(C)=O)C3=N1`, the inhibition is reported as -0.842%. Work on `CC1CC(NC(=O)/C(C#N)=C/c2ccc[nH]2)CC(C)(C)C1` (stereo unspecified) yielded an inhibition of -0.655%. `CC(=O)Nc1ccc(NC(=O)C2CCCN2S(=O)(=O)c2cccc(C(F)(F)F)c2)cc1` (stereo unspecified) gave an inhibition of -2.31%. For `CCc1ccc(C(=O)N2CCN(S(=O)(=O)c3sc(C(=O)O)c(C)c3C(=O)O)CC2)cc1`, the inhibition was 2.51%. Compound `CC(Sc1nc2cc(Cl)ccc2s1)C(=O)Nc1ccc2c(c1)OCO2` (stereo unspecified) has an inhibition of 1.22%. In the case of `Nc1ccc2nc3c(=O)[nH]c(=S)[nH]c3nc2c1`, the inhibition is reported as 15.2% (active). Compound `COCCn1c(SCc2nc3cc(OC)c(OC)cc3c(=O)[nH]2)nnc1-c1ccncc1` has an inhibition of 0.376%. With `CC(=O)Nc1ccc(S(=O)(=O)NC(C)C(=O)OCCOc2ccc(F)cc2)cc1` (stereo unspecified) the inhibition was -1.41%. For `COc1ccc([N+](=O)[O-])cc1NC(=O)c1ccc(N(Cc2ccccc2C)S(C)(=O)=O)cc1`, the inhibition was 0.0791%. Work on `COCCNc1nc2nonc2nc1N(C)Cc1ccc(C)cc1` yielded an inhibition of 0.32%. With `CC(OC(=O)c1ccc2noc(-c3ccccc3)c2c1)C(N)=O` (stereo unspecified) the inhibition was 1.01%. For `CCN(C(=O)COC(=O)CCC(=O)c1cccs1)C1CCCCC1`, the inhibition was 0.798%. Work on `COc1ccc(N(C(=O)c2ccc(C)cc2)S(=O)(=O)c2cccs2)cc1` yielded an inhibition of 0.9%. With `CCOc1ccc(NC(=S)N2CCC(N(C)CC3CCCO3)CC2)cc1` (stereo unspecified) the inhibition was 1.59%. With `O=C1CCC(C(=O)N2CCN(c3ccccc3Cl)CC2)CN1CC1CCCCC1` (stereo unspecified) the inhibition was 0.849%. Compound `COc1ccc(-c2cc(C(=O)N3CCN(c4ccc(F)cc4)CC3)no2)cc1` has an inhibition of 0.979%. Compound `O=C1CCC(Cc2ccccc2)N1` (stereo unspecified) has an inhibition of 1.36%. `O=C(O)CCS(=O)(=O)c1ccc(-c2ccccc2)cc1` showed an inhibition of 0.58%. In the case of `COc1cccc(NC(=O)Cn2c3ccccc3c3nc4n(c(=O)c32)CCS4)c1`, the inhibition is reported as 0.23%. In the case of `Cc1ccc(NC(=O)c2ccn(C(=O)Nc3ccccc3)n2)c(C)c1`, the inhibition is reported as 0.808%. `NC(=O)C1CC=CCC1C(=O)OCC(Cl)=C(Cl)Cl` (stereo unspecified) was tested, and the inhibition was -1.58%. In the case of `COc1cccc(NC(=O)Nc2nnc(N3CCCCC3C)s2)c1` (stereo unspecified), the inhibition is reported as -1.07%. Work on `CCOc1ccc(CCNC(=O)COC(=O)c2ccc(F)c(S(=O)(=O)N3CCOCC3)c2)cc1OCC` yielded an inhibition of 0.417%. `CC(C)N(C(=O)Cn1cc(SCC(=O)N2CCCC2)c2ccccc21)C(C)C` gave an inhibition of 0.81%. `COc1ccc(C(O)(C2CCCCC2)C(CN2CCCC2)c2ccccc2)cc1` (stereo unspecified) was tested, and the inhibition was 1.17%. For `O=C(NCc1cccnc1)Nc1cccc(NC(=O)NCc2cccnc2)c1F`, the inhibition was -4.12%. For `CC(C)CNC(=O)C(=O)NCC(c1ccc2c(c1)OCO2)N1CCOCC1` (stereo unspecified), the inhibition was -1.37%. Compound `CC(OC(=O)CCC(=O)c1ccccc1)C(=O)Nc1ccc(F)cc1` (stereo unspecified) has an inhibition of 0.19%. `Cc1[nH]c2ccccc2c1CCN(Cc1cccs1)C(=S)NC(C)(C)C` gave an inhibition of 1.01%. Compound `CN1C(=O)CC(N2CCN(c3ccccn3)CC2)C1=O` (stereo unspecified) has an inhibition of -2.59%. Work on `O=C(c1ccco1)N1CCN(C(=O)C2CCCN(S(=O)(=O)c3cccc4nsnc34)C2)CC1` (stereo unspecified) yielded an inhibition of 1.18%. Work on `CCCn1c2ccccc2c2cnn(CC(=O)NCCCN3CCCCC3CC)c(=O)c21` (stereo unspecified) yielded an inhibition of -1.26%. Work on `O=C(COc1cc(Cl)c(Cl)cc1Cl)NCCc1ccccn1` yielded an inhibition of 1.96%. `O=C(NCC#CCSc1nnc(-c2cccc3ccccc23)o1)c1cccs1` gave an inhibition of 0.904%. Compound `Cc1ccc(NS(=O)(=O)c2ccc(F)cc2)nc1` has an inhibition of -0.636%. With `COc1cccc(CNC(=O)CCC2CCCN(C(=O)c3ccoc3C)C2)c1` (stereo unspecified) the inhibition was -0.384%.
